Bioassay records from PubChem BioAssay.
HIF activator: HIF pathway transcriptional activation; U2OS HRE-luciferase reporter, luminescence; normalized: DMSO 0%, desferrioxamine 100%; activation, % at 7.5 µM (by protocol); hit rate 0.32% among 300,000; AID 1910;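 active = mean activation of at least 10% of the iron chelator positive control signal, with at least half of replicates also reaching 10%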
PfM18AAP inh: blocks P. falciparum M18 aspartyl aminopeptidase. recombinant PfM18AAP, H-Glu-NHMec fluorogenic cleavage. inhibition, % at 7.35 µM. hit rate 1.2% among 290,000. AID 1822;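 active = inhibition above the campaign mean inhibition over all tested compounds plus 3 SD, cut at about 28% in these data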;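 also: 0% = plate median of test compound wells and 100% = 2 mM ZnCl2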
ALR inh: blocks human ALR sulfhydryl oxidase activity; P55789; purified ALR, DTT oxidation, H2O2 HRP-luminol luminescence; inhibition, % (no concentration beside the values); hit rate 3.8% among 290,000;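 active = mean replicate inhibition above about 79%, with every replicate also reaching it, limit read from the data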
Target sequence (P55789 whole entry, looked up): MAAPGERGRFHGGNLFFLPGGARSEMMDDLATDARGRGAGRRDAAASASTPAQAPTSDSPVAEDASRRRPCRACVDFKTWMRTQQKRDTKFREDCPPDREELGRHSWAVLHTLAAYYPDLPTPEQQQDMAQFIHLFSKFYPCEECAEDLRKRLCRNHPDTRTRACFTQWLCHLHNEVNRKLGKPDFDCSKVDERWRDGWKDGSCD
Mot1-301 SUMO: blocks SUMOylation pathway, rescuing yeast Mot1-301 growth. S. cerevisiae Mot1-301 growth rescue, ATP luminescence, 38.5C; percent above DMSO median, 100 means doubled. hit rate 1% among 320,000. AID 2716. growth rescue, % at 18.8 µM;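 active = every valid replicate shows activation above 250% relative to neutral control wells; inactive = the rest, any valid replicate at or below 250%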;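 also: OY570 slx delta 5 strain wells were the positive control but not used for scaling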
An asterisk follows results filed as active; / = no result shown. This is a sample that favours compounds with a hit; in the whole collection about 5.3% have one here.

SMILES	HIF activator	PfM18AAP inh	ALR inh	Mot1-301 SUMO
CC(=O)c1ccc(N/C=C\C(=O)c2ccc(C)cc2)cc1	1.8	1.8	-13.0	5.0
CCC(=O)c1ccc(OCC(=O)Nc2ccc(S(=O)(=O)Nc3cc(C)nc(C)n3)cc2)cc1	/	/	0.3	6.1
Fc1ccc(CN(Cc2ccccc2)C(c2cccs2)c2nnnn2C2CCCCC2)cc1 (configuration not stated)	-17.0	1.7	-7.7	161.8
O=C1CS/C(=N\C(=O)N2c3ccccc3Sc3ccccc32)N1	-0.2	2.2	98.9*	13.1
COc1ccc(CNC(=O)C(=O)NCC2OCCN2S(=O)(=O)c2ccc(OC)c(OC)c2)cc1 (configuration not stated)	0.0	-5.4	1.3	110.1
CC1CCCCC1NC(=O)C1CCC(CNS(=O)(=O)c2ccc(F)cc2)CC1 (configuration not stated)	0.1	-3.5	/	295.3*
Cc1cc(C)c(NC(=O)CNC(=O)COC(=O)CNC(=O)c2ccc(Cl)cc2Cl)c(C)c1	0.1	/	-1.9	7.4
COc1ccc(NC(=O)CSc2nc3c(c(=O)[nH]2)CCC3)cc1OC	11.7*	-2.5	57.1	5.9
CC1(C)CC2CC(C)(CN2Cc2cccc([N+](=O)[O-])c2)C1 (configuration not stated)	-1.5	-11.8	3.0	-8.5
CC(=O)n1c(=O)c2ccccc2c(=O)n1-c1ccccc1	1.0	7.2	97.9*	19.1
CCOC(=O)c1c(NC(=O)CSc2nnc(CNc3ccc(Cl)cc3)o2)sc(C)c1C	-0.5	2.6	84.1*	78.7
C=CCN(c1ccccc1C(=O)NCC(=O)O)S(=O)(=O)c1ccccc1C	-0.5	0.7	0.8	-16.2
CCCN1C(=O)C2(C(C(=O)c3ccc(C)o3)=C(O)C(=O)N2CCCOC)c2ccccc21 (configuration not stated)	0.4	0.7	/	119.0
NC(=O)c1cc(N)ccc1N1CCCCC1	-0.2	7.5	99.1*	38.4
O=[N+]([O-])c1ccc(NCCCN2CCOCC2)c([N+](=O)[O-])c1	-0.4	1.4	-4.2	600.4*
O=C(Nc1ccccc1C(=O)N1CCCCC1)c1ccc(Cl)cc1Cl	0.3	2.5	/	370.9
CC1(C)CC(=O)C2=C(C1)OC(N)=C(C#N)[C@@H]2c1ccccc1[N+](=O)[O-]	0.0	29.0*	-8.7	12.7
Oc1ccc(/C=N/Nc2ncnc3nc[nH]c23)cc1	0.1	2.6	/	-1.5
CCOC(=O)C1=C(C)OC(N)=C(C#N)C1c1cccc(C)c1 (configuration not stated)	0.6	-1.4	-0.2	2.2
Cc1cccc(C)c1Nc1c(-c2ccc(N3CCOCC3)cc2)nc2cnccn12	0.4	5.5	98.8*	-1.4
c1ccc(-c2cc(N3CCCCCC3)n[nH]2)cc1	0.8	-1.2	98.0*	-5.1
COc1ccc(Nc2cc(C(=O)NCCCN3CCN(C)CC3)c3ccccc3n2)c(OC)c1	-1.1	4.6	80.6*	-13.0
Cc1nnc2n(c1=O)N=C(c1ccc(Cl)cc1)CS2	0.0	10.9	99.2*	15.3
N#C/C(=C\c1ccc(N2CCOCC2)o1)C(=O)NCC1CCCO1 (configuration not stated)	0.1	13.5	86.3*	-3.3
Cc1cc(=O)[nH]c(SCC(=O)c2ccc(C(C)C)cc2)n1	0.1	3.6	98.1*	-4.2
SMILES	HIF activator	PfM18AAP inh	ALR inh	Mot1-301 SUMO
COc1cccc(N2CC(=O)N(c3cccc(OC)c3)CC2=O)c1	-0.2	1.4	-5.7	8.1
O=[N+]([O-])c1ccc2c(c1)C=C1CCCCC1(N1CCCC1)O2 (configuration not stated)	-0.4	-1.9	91.7*	2.0
O=C(CN(Cc1ccccc1)C(=O)CCC(=O)Nc1nccs1)NCc1ccccc1	0.1	-3.5	-4.7	-9.2
Cc1cc(C)nc(Nc2cccc(Cl)c2)n1	-1.8	-3.0	0.8	0.2
CCOc1ccc(C(C(=O)NCC2CCCO2)N(C(=O)c2snc(C(N)=O)c2N)c2ccc3c(c2)OCCO3)cc1 (configuration not stated)	0.0	3.7	/	83.4
COC(=O)c1ccccc1NC(=O)c1ccnn1C	-0.5	0.5	-2.3	4.8
CCCN(CC(=O)Nc1ccccc1C)CC(=O)Nc1ccc(Br)cc1F	-16.7	-12.8	18.8	-0.3
CCOc1ccc(C2C(C#N)=C(N)Oc3nc[nH]c(=O)c32)cc1OC (configuration not stated)	-0.8	0.2	/	334.4*
O=C1CC(C2CCCO2)C(=O)N1c1ccc(Cl)c(Cl)c1 (configuration not stated)	-0.6	-2.4	-0.8	20.1
CC(=O)Nc1ccc(Nc2nnc(-c3ccc(O)cc3)c3ccccc23)cc1	-0.2	9.3	84.1*	-3.1
CCc1noc(C)c1C(=O)NC1CCCc2c1cnn2-c1ccc(C(C)(C)C)cc1 (configuration not stated)	1.0	-0.5	-9.7	0.2
S=c1[nH]nc(COc2ccccc2)n1/N=C/c1ccc(Br)cc1	-0.3	20.8	-6.6	-1.6
COc1cccc(C(=O)NCc2ccc3c(c2)OCO3)c1OC	0.4	-14.2	-22.9	-5.7
O=[N+]([O-])c1ccc([N+](=O)[O-])c(Nc2ccc(N3CCOCC3)cc2)c1	-1.3	-0.5	97.8*	31.3
O=c1[nH]c(CN2CCN(S(=O)(=O)/C=C/c3ccccc3)CC2)nc2cc(Cl)ccc12	0.0	-7.0	-13.9	40.0
Cc1nn(-c2nnc(C)c(=O)[nH]2)c(C)c1SCC(=O)Nc1ccc(F)cc1	-0.2	26.2	98.9*	-1.8
COc1ccc(-n2c(CNC(=O)c3ccc(S(=O)(=O)N4CCCC4)cc3)n[nH]c2=S)cc1	0.4	17.9	91.2*	51.5
O=C(CCc1c[nH]c2ccccc12)NCCc1ccc(O)cc1	1.7	-7.9	85.4*	-23.6
NS(=O)(=O)c1ccc(NC(=O)COc2ccc(S(=O)(=O)N3CCCC3)cc2)cc1	0.0	4.8	/	342.5*
COc1ccc(/C=C2\Sc3ccc(C(=O)NCC4CCCO4)cc3N(C)C2=O)cc1 (configuration not stated)	-0.1	26.8	-1.4	-6.3
O=C1CCc2cc(S(=O)(=O)N3CCCC3C(=O)NC3CCCCCCC3)ccc2N1 (configuration not stated)	-0.2	-0.7	-28.2	5.3
CC1CCCC(NC(=O)Cn2cc(C(F)(F)F)cc(Cl)c2=O)C1C (configuration not stated)	/	/	/	-10.1
O=C(N/N=C/c1ccc(O)cc1)c1cc[n+](Cc2ccccc2)cc1	-4.6	2.4	98.7*	-22.3
CCOc1ccc(CNc2nc3ccccc3n2CCN2CCOCC2)cc1	0.2	4.1	97.2*	13.0
Oc1cc(-c2ccccc2)c2ccccc2c1	-0.2	10.3	99.0*	5.2
CC(=O)Nc1ccc(-c2csc(NC(=O)Cc3ccccc3F)n2)cc1	1.0	1.0	2.8	101.9
